Source: PubChem BioAssay (NCATS)
Results filed as inconclusive are left out. The source made the active and inactive calls. Calls come from the whole dose curve; as a rule, active = well fitted curve in the direction sought with a large enough effect; inconclusive = small, poorly fitted or top-dose-only effect, or another doubt; inactive = no such curve, though single readings can be large; an effect the other way counts as inactive or inconclusive.

Assays:
[1] = biological target: Phospholipid hydroperoxide glutathione peroxidase GPX4 (Homo sapiens) (UniProt P36969); test: Primary qHTS Assay for Inhibitors of Recombinant Selenoprotein Glutathione Peroxidase 4 (GPX4) (AID 1845192); note: nearly all actives have a fitted effect of over 65% in size; for activity change, negative = inhibition: series mostly up to about 50 µM; % is set by controls: 0 for no effect and ±100 for the full control effect
Sequence of Phospholipid hydroperoxide glutathione peroxidase GPX4 (Homo sapiens) (P36969 whole entry, looked up): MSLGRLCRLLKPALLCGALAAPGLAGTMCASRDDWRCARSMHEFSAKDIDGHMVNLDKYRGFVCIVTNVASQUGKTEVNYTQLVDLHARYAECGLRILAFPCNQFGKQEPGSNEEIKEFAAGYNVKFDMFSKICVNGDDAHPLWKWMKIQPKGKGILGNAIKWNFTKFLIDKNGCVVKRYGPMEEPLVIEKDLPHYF
Summary of the method: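 NADPH consumption, followed by fluorescence at 340/450 nm between 0 and 15 min, reports GPX4 activity via coupled glutathione reductase (100 nM). Enzyme 200 nM was pre-exposed to compound 30 min; 0.5 mM cumene hydroperoxide and 1 mM GSH served as substrates.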

[2] = biological target: Luciferin 4-monooxygenase (Photinus pyralis) (UniProt P08659); test: Primary firefly luciferase (FLuc) qHTS assay for identification of artifact compounds. (AID 1845220); note: nearly all actives have a fitted effect of over 60% in size;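 for activity change, negative = inhibition: series mostly up to about 54 µM; plate controls were DMSO vehicle for no effect and no enzyme for full effect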
Summary of the method: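 Cell-free, 1536-well qHTS. Buffer pH 7.6 with 0.01% Tween-20 and 0.05% BSA; 10 uM D-luciferin, 10 uM ATP; 10 nM P. pyralis luciferase; luminescence after 5 min.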

[3] = test system: Nanoluciferase (engineered Oplophorus gracilirostris luciferase); test: Primary Nanoluciferase (NLuc) qHTS assay for identification of artifact compounds. (AID 1845222);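 note: series mostly up to about 54 µM; 0% = DMSO and -100% = no enzyme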
Summary of the method: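 Compounds are pinned into diluted (1:55) conditioned medium of NLuc-expressing S16 cells and held 15 min at room temperature protected from light. Nano-Glo substrate follows, and luminescence is read 5 min later.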

[4] = Primary redox qHTS assay for identification of artifact compounds. (AID 1845223);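 note: 0% = DMSO and 100% = reference compound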
Summary of the method: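 Amplex Red (25 uM) and HRP (250 mU/mL) in HBSS, with compounds for 15 min, then 250 uM DTT for 30 min, room temperature, dark. Fluorescence 525/598 nm read; normalized to DMSO and 10 uM DA3003; Hill fit.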

CC(=O)O[C@H]1[C@H](Oc2ccccc2COC(=O)C2(O)C=CCCC2=O)O[C@H](CO)[C@@H](O)[C@@H]1O (some centres undefined)
inactive: Potency [1] | Potency [2] | Potency [3] | Potency [4]

CC(=O)c1cnc2ccc(-c3cc(Cl)c(O)c(Cl)c3)nc2c1NC1CCC(CN(C)C)CC1 (centres undefined)
inactive: activity change, negative = inhibition [1] 17.1% [at 9.73 µM] | activity change, negative = inhibition [2] 2.41% [at 11.6 µM] | activity, negative = inhibition [3] 0% [at 11.6 µM] | redox activity (% of DA3003) [4] 2.52% [at 11.5 µM]

Cc1cc(Nc2ncc(Cl)c(Nc3ccccc3S(=O)(=O)C(C)C)n2)c(OC(C)C)cc1C1CCNCC1
inactive: Potency [1] | Potency [2] | Potency [3] | Potency [4]

CCc1nc(C(N)=O)c(Nc2ccc(N3CCC(N4CCN(C)CC4)CC3)c(OC)c2)nc1NC1CCOCC1
inactive: Potency [1] | Potency [2] | Potency [3] | Potency [4]

CC(C)CC(=O)OC[C@H]1O[C@@](COC(=O)CC(C)C)(O[C@H]2O[C@H](CO)[C@@H](O)[C@H](O)[C@H]2O)[C@@H](OC(=O)CC(C)C)[C@@H]1OC(=O)CC(C)C
inactive: Potency [1] | Potency [2] | Potency [3] | Potency [4]

COc1cc(COC2OC(CO)C(O)C(O)C2O)cc(OC)c1O (centres undefined)
inactive: Potency [1] | Potency [2] | Potency [3] | Potency [4]

CC1=CC(=O)CC(C)(C)C1(O)CCC(C)O (centres undefined)
inactive: Potency [1] | Potency [2] | Potency [3] | Potency [4]

CC1(C)O[C@]23C[C@H]1C[C@H](OC(=O)c1ccoc1)[C@]2(C)[C@@H](OC(=O)c1ccoc1)CCC3(C)O (some centres undefined)
inactive: Potency [1] | Potency [2] | Potency [3] | Potency [4]

C/C(=C\CCC(C)(O)c1ccc(C)cc1)C(=O)O (centres undefined)
inactive: Potency [1] | Potency [2] | Potency [3] | Potency [4]

CC(=O)NC(C(=O)OC1CCC(C)(C)C2CC=C3C(=O)OCC3(O)C12C)C(C)C (centres undefined)
inactive: Potency [1] | Potency [2] | Potency [3] | Potency [4]

O=C(/C=C/c1ccc(O)cc1)O[C@H]1[C@@H]2C=CO[C@@H](O[C@@H]3O[C@H](CO)[C@@H](O)[C@H](O)[C@H]3O)[C@@H]2[C@@]2(CO)O[C@@H]12
inactive: Potency [1] | Potency [2] | Potency [3] | Potency [4]

CC[C@@H](c1ccc(F)c(F)c1)n1c(C(=O)OC)c(-c2ccno2)[nH]c1=S
inactive: Potency [1] | Potency [2] | Potency [3] | Potency [4]

COC(=O)C[C@@H]1C(C(=O)O)=CO[C@@H](O[C@@H]2O[C@H](CO)[C@@H](O)[C@H](O)[C@H]2O)/C1=C\COC(=O)/C=C\c1ccccc1
inactive: Potency [1] | Potency [2] | Potency [3] | Potency [4]

CCOC(=O)N1CCC(NCCNC(=O)c2ccccc2C)CC1
inactive: Potency [1] | Potency [2] | Potency [3] | Potency [4]

CCNC(=O)[C@H]1O[C@H](n2cnc3c(NCC(c4ccccc4)c4ccccc4)nc(C(=O)NCCNC(=O)NC4CCN(c5ccccn5)CC4)nc32)[C@H](O)[C@@H]1O
inactive: Potency [1] | Potency [2] | Potency [3] | Potency [4]

CC(=O)OC[C@]1(O)[C@H]2[C@H](OC(=O)CC(C)C)OC=C(CO[C@@H]3O[C@H](CO)[C@@H](O)[C@H](O)[C@H]3O)[C@H]2C[C@@H]1O
inactive: Potency [1] | Potency [2] | Potency [3] | Potency [4]

Cn1c(=O)cc(N2CCCC(N)C2)n(Cc2ccccc2C#N)c1=O (centres undefined)
inactive: Potency [1] | Potency [2] | Potency [3] | Potency [4]

COC(=O)C1=CO[C@@H](O[C@@H]2O[C@H](COC(=O)/C=C/c3cc(OC)c(O)c(OC)c3)[C@@H](O)[C@H](O)[C@H]2O)[C@@H]2C(CO)=CC[C@H]12
inactive: Potency [1] | Potency [2] | Potency [3] | Potency [4]

C[C@@H]1C[C@H](O)/C=C/[C@H](O)[C@@H](O)CC(=O)O1
inactive: Potency [1] | Potency [2] | Potency [3] | Potency [4]

CC1CCC2(O1)C(C)(C)CC(O[C@@H]1O[C@H](CO[C@@H]3OC[C@](O)(CO)[C@H]3O)[C@@H](O)[C@H](O)[C@H]1O)CC2(C)O (some centres undefined)
inactive: Potency [1] | Potency [2] | Potency [3] | Potency [4]

N#Cc1ccc2[nH]c(O)c(-c3ccc(CN4CCOCC4)cn3)c2c1
inactive: Potency [1] | Potency [2] | Potency [3] | Potency [4]

CC(C)(O)C1CCC2(C)C3C(O)C4C(C13)C42CO (centres undefined)
inactive: Potency [1] | Potency [2] | Potency [3] | Potency [4]

COc1ccc2c(c1)O[C@H](O[C@@H]1O[C@H](CO)[C@@H](O)[C@H](O)[C@H]1O)C(=O)N2
inactive: Potency [1] | Potency [2] | Potency [3] | Potency [4]

CC1=C2C3OC(=O)C(C)C3(O)CCC2(C)CCC1=O (centres undefined)
inactive: Potency [1] | Potency [2] | Potency [3] | Potency [4]

C/C=C(\C)C(=O)OC[C@H]1O[C@H](O[C@H]2O[C@H](CO)[C@@H](OC(=O)/C(C)=C/C)[C@H](O)[C@H]2O[C@@H]2O[C@H](CO)[C@@H](O)[C@H](O)[C@H]2O)[C@H](O[C@@H]2O[C@H](CO)[C@@H](O)[C@H](O)[C@H]2O)[C@@H](O)[C@@H]1O
inactive: Potency [1] | activity change, negative = inhibition [2] 1.93% [at 11.6 µM] | activity, negative = inhibition [3] 0% [at 11.6 µM] | redox activity (% of DA3003) [4] 3.6% [at 11.5 µM]

CC1CCC2C(C)(C)C(O)CCC2(C)C12Cc1c(O)cc3c(c1O2)CN=C3N (centres undefined)
inactive: Potency [1] | Potency [2] | Potency [3] | Potency [4]
